# Results filed as inconclusive are left out. A call without a number means that no potency is given here. Activity calls are given as the source filed them. Calls come from the whole dose curve; as a rule, active = well fitted curve in the direction sought with a large enough effect; inconclusive = small, poorly fitted or top-dose-only effect, or another doubt; inactive = no such curve, though single readings can be large; an effect the other way counts as inactive or inconclusive.
# Test: S16 Schwann cell viability assay (CellTiter-Glo assay) (AID 624031);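 note: native untransfected S16 rat Schwann cells; cellular ATP luminescence as a viability measure; nearly all actives have a fitted effect of over 70% in size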
# Details: S16 rat Schwann cells viability, 24 h; series mostly up to 57.5 µM
# Method in brief: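 Cells were seeded at 500-750 per well in phenol red-free DMEM with 10% FBS and left overnight. Compounds or DMSO were pinned in, incubation ran 24 h at 37 °C/5% CO2, then CellTiter-Glo reagent was added and luminescence measured.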
row,SMILES,Potency
1,NC(=O)c1cccnc1,inactive
2,CN1CCN(c2c(F)cc3c(=O)c(C(=O)O)cn(CCF)c3c2F)CC1,inactive
3,COc1ncnc(NS(=O)(=O)c2ccc(N)cc2)c1OC,inactive
4,CC(C)Cn1cnc2c(N)nc3ccccc3c21,inactive
5,Nc1nc(N)nc(-c2cc(Cl)ccc2Cl)n1,inactive
6,Cn1nnc2c(C(N)=O)ncn2c1=O,inactive
7,O=c1oc2c(O)c(O)cc3c(=O)oc4c(O)c(O)cc1c4c23,inactive
8,CCn1cc(C(=O)O)c(=O)c2cc(F)c(N3CCNCC3)nc21,inactive
9,N[C@@H](C(=O)N[C@@H]1C(=O)N2C(C(=O)O)=C(Cl)CS[C@H]12)c1ccccc1,inactive
10,NC(=O)N1c2ccccc2CC(=O)c2ccccc21,inactive
11,CCn1cc(C(=O)O)c(=O)c2cc(F)c(N3CCNCC3)cc21,inactive
12,CCOC(=O)c1ccc(C#Cc2ccc3c(c2)C(C)(C)CCS3)nc1,inactive
13,COC(=O)Nc1nc2ccc(C(=O)c3ccccc3)cc2[nH]1,inactive
14,Clc1ccccc1CN1CCc2sccc2C1,inactive
15,CN1CCN(c2c(F)cc3c(=O)c(C(=O)O)cn4c3c2OCN4C)CC1,inactive
16,CCOC(=O)c1ccc(OC(=O)CCCCCN=C(N)N)cc1,inactive
17,CNS(=O)(=O)Cc1ccc2[nH]cc(CCN(C)C)c2c1,inactive

row,SMILES,Potency
1,COC(=O)Nc1nc2ccc(Sc3ccccc3)cc2[nH]1,inactive
2,O=C(O)c1cccnc1,inactive
3,COc1ccc(-c2ccc3cc(C(=O)O)ccc3c2)cc1C12CC3CC(CC(C3)C1)C2,inactive
4,CC(N)C12CC3CC(CC(C3)C1)C2 (stereo unspecified),inactive
5,O=S(=O)(c1cccc2cnccc12)N1CCCNCC1,inactive
6,CCN(C)C(=O)Oc1cccc([C@H](C)N(C)C)c1,inactive
7,CCc1c2c(nc3ccc(OC(=O)N4CCC(N5CCCCC5)CC4)cc13)-c1cc3c(c(=O)n1C2)COC(=O)[C@]3(O)CC,inactive
8,C#CCN[C@@H]1CCc2ccccc21,inactive
9,CCCCOc1ccc(CC(=O)NO)cc1,inactive
10,CC(C)(C#N)c1cc(Cn2cncn2)cc(C(C)(C)C#N)c1,inactive
11,Cc1oc(=O)oc1CN1CCN(c2cc3c(cc2F)c(=O)c(C(=O)O)c2n3C(C)S2)CC1 (stereo unspecified),inactive
12,CCOCC(O)COc1ccc(NC(=O)CC[S+](C)C)cc1 (stereo unspecified),inactive
13,CC(C)(Sc1cc(C(C)(C)C)c(O)c(C(C)(C)C)c1)Sc1cc(C(C)(C)C)c(O)c(C(C)(C)C)c1,inactive
14,CCCN[C@H]1CCc2nc(N)sc2C1,inactive
15,COc1cc(NS(=O)(=O)c2ccc(N)cc2)nc(OC)n1,inactive
16,COc1c(N2CCNC(C)C2)c(F)cc2c(=O)c(C(=O)O)cn(C3CC3)c12 (stereo unspecified),inactive
17,Nc1[nH]c(=O)ncc1F,inactive

# Test: S16 Schwann cell PMP22 intronic element firefly luciferase assay (AID 624032); note: nearly all actives have a fitted effect of over 30% in size
# Details: S16 rat Schwann cells, PMP22 element FLuc, 24 h; series mostly up to 57.5 µM
# Method in brief: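 Rat S16 Schwann cells stably carrying a PMP22 intronic element-driven Fluc reporter were seeded overnight, then exposed to compounds for 24 h at 37 °C. Luminescence was normalized to PTC124 (positive control) and DMSO (0% activity).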
row,SMILES,Potency
1,NC(=O)c1cccnc1,inactive
2,CN1CCN(c2c(F)cc3c(=O)c(C(=O)O)cn(CCF)c3c2F)CC1,inactive
3,COc1ncnc(NS(=O)(=O)c2ccc(N)cc2)c1OC,inactive
4,Nc1nc(N)nc(-c2cc(Cl)ccc2Cl)n1,inactive
5,Cn1nnc2c(C(N)=O)ncn2c1=O,inactive
6,O=c1oc2c(O)c(O)cc3c(=O)oc4c(O)c(O)cc1c4c23,inactive
7,CCn1cc(C(=O)O)c(=O)c2cc(F)c(N3CCNCC3)nc21,inactive
8,N[C@@H](C(=O)N[C@@H]1C(=O)N2C(C(=O)O)=C(Cl)CS[C@H]12)c1ccccc1,inactive
9,CCn1cc(C(=O)O)c(=O)c2cc(F)c(N3CCNCC3)cc21,inactive
10,COC(=O)Nc1nc2ccc(C(=O)c3ccccc3)cc2[nH]1,inactive
11,Clc1ccccc1CN1CCc2sccc2C1,inactive
12,CN1CCN(c2c(F)cc3c(=O)c(C(=O)O)cn4c3c2OCN4C)CC1,inactive
13,CCOC(=O)c1ccc(OC(=O)CCCCCN=C(N)N)cc1,inactive
14,CNS(=O)(=O)Cc1ccc2[nH]cc(CCN(C)C)c2c1,inactive
15,COC(=O)Nc1nc2ccc(Sc3ccccc3)cc2[nH]1,inactive
16,O=C(O)c1cccnc1,inactive
17,CC(N)C12CC3CC(CC(C3)C1)C2 (stereo unspecified),inactive
18,O=S(=O)(c1cccc2cnccc12)N1CCCNCC1,inactive
19,CCN(C)C(=O)Oc1cccc([C@H](C)N(C)C)c1,inactive
20,C#CCN[C@@H]1CCc2ccccc21,inactive
21,CC(C)(C#N)c1cc(Cn2cncn2)cc(C(C)(C)C#N)c1,inactive
22,Cc1oc(=O)oc1CN1CCN(c2cc3c(cc2F)c(=O)c(C(=O)O)c2n3C(C)S2)CC1 (stereo unspecified),inactive
23,CCOCC(O)COc1ccc(NC(=O)CC[S+](C)C)cc1 (stereo unspecified),inactive
24,CC(C)(Sc1cc(C(C)(C)C)c(O)c(C(C)(C)C)c1)Sc1cc(C(C)(C)C)c(O)c(C(C)(C)C)c1,inactive
25,COc1cc(NS(=O)(=O)c2ccc(N)cc2)nc(OC)n1,inactive
26,COc1c(N2CCNC(C)C2)c(F)cc2c(=O)c(C(=O)O)cn(C3CC3)c12 (stereo unspecified),inactive
27,Nc1[nH]c(=O)ncc1F,inactive

# — PubChem BioAssay (NCATS)
